Assay results reported in PubChem BioAssay.
For part of these data: Measured potencies and affinities stand elsewhere. Activity calls are given as the source filed them. Unless noted, how the calls were made is not given here.

How the values were obtained:
[1] = target: Calcium-dependent protein kinase 1 (Plasmodium falciparum (isolate 3D7)) (UniProt P62344); test: PfCDPK1 kinase inhibitors, biochemical, TCAMS library (AID 1159585; cut-off not given, nearly all actives have IC50 up to about 0.98 µM;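 further: inhibitors leave more ATP so luminescence rises with inhibition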); details: recombinant PfCDPK1, Kinase-Glo ATP depletion luminescence
[2] = target: Plasmodium falciparum protein kinase 6 (PK6, PF3D7_1337100) (UniProt Q8IDW1); test: PfPK6 kinase inhibitors, biochemical, TCAMS library (AID 1159586); details: recombinant PfPK6, Kinase-Glo ATP depletion luminescence
[3] = target: Protein kinase 7 (PK7), Plasmodium falciparum 3D7 (PF3D7_0213400) (UniProt Q7YTF7); test: inhibition of Plasmodium PK7 catalytic activity – biochemical, TCAMS antimalarial set, Kinase-Glo luminescence (AID 1159587); details: recombinant PfPK7, Kinase-Glo ATP depletion luminescence
[4] = target: Calcium-dependent protein kinase 4 (Plasmodium falciparum (isolate 3D7)) (UniProt Q8IBS5); test: PfCDPK4 kinase inhibitors, biochemical, TCAMS library (AID 1159588; cut-off not given, nearly all actives have IC50 up to about 0.91 µM); details: recombinant PfCDPK4, Kinase-Glo ATP depletion luminescence
[5] = antimalarial activity against Dd2 strain (AID 2302;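 active means growth inhibition above 50% at the single 2 µM test dose, taken to imply half-maximal potency below 2 µM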;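 further: 0% = DMSO untreated growth and 100% = chloroquine plus artemisinin killed control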); details: P. falciparum Dd2 in RBCs, LDH growth readout, 72 h; at 2 µM; active compounds read high
[6] = HepG2 cytotoxicity, primary screen, cytotoxicity control for P. falciparum antimalarial project, cell-based, ATP luminescence (AID 2303;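 active means inhibition above 50%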;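 further: 0% = DMSO wells and 100% = digitonin-killed cells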); details: HepG2 viability, 24-48 h, at 10 µM, active compounds read high
[7] = target: L-lactate dehydrogenase (Plasmodium falciparum (isolate CDC / Honduras)) (UniProt Q27743); test: PfLDH activity inhibition – cell lysate, 3D7 strain, counter-screen for P. falciparum growth inhibition project (AID 2304);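 further: 0% = vehicle and 100% = reference inhibitor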; details: P. falciparum 3D7 crude extract, LDH APAD/NBT absorbance; at 2 µM; active compounds read high
[8] = inhibition of 3D7 malaria parasite growth – strain 3D7 (AID 2306);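 further: 0% = DMSO wells and 100% = chloroquine plus artemisinin control wells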; details: P. falciparum 3D7 erythrocytic growth, LDH absorbance, 72 h; at 2 µM; active compounds read high
F380Y = test: modulators of BK channel variants, profiling panel, selectivity assay, cell-based, U2OS BacMam, thallium flux, beta subunits (AID 1259406;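 active means thallium flux through the channel raised or lowered by more than 3 SD from vehicle-only wells, actives on both sides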;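 further: initial slope of Thallos dye fluorescence rise after thallium is added; log ratio against the mean of 0.3% DMSO vehicle wells on the same plate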); details: at 30 µM
F380Y/beta1 = test: as above; details: at 30 µM
F380Y/beta2Delta = test: as above; details: at 30 µM
F380Y/beta4 = test: as above; details: at 30 µM
[9] = target: Calcium-activated potassium channel subunit alpha-1 (Homo sapiens) + Leucine-rich repeat-containing protein 26 (Homo sapiens) (UniProt Q12791+Q2I0M4); test: as above; details: F380Y/Slo1WT/gamma1, at 30 µM
R275C = test: as above; details: at 30 µM
R275C/beta1 = test: as above; details: at 30 µM
R275C/beta2Delta = test: as above; details: at 30 µM
R275C/beta4 = test: as above; details: at 30 µM
R275C/Slo1WT/beta2 = test: as above; details: at 30 µM

Calcium-dependent protein kinase 4 (Plasmodium falciparum (isolate 3D7)), sequence (Q8IBS5 whole entry, looked up): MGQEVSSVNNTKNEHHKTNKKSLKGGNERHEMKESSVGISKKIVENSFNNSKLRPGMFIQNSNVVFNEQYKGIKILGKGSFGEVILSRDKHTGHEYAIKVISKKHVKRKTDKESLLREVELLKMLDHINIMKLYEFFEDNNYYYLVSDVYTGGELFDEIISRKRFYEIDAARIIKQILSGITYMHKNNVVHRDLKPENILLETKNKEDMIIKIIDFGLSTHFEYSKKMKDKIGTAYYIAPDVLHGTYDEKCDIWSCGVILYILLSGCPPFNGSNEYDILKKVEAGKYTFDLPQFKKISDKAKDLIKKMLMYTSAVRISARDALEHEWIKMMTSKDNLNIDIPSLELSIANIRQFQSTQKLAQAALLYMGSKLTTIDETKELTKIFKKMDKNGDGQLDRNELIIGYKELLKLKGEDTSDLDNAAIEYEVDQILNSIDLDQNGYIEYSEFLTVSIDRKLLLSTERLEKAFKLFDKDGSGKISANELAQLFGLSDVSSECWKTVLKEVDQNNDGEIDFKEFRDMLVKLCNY
Protein kinase 7 (PK7), Plasmodium falciparum 3D7 (PF3D7_0213400), sequence (Q7YTF7 1-343): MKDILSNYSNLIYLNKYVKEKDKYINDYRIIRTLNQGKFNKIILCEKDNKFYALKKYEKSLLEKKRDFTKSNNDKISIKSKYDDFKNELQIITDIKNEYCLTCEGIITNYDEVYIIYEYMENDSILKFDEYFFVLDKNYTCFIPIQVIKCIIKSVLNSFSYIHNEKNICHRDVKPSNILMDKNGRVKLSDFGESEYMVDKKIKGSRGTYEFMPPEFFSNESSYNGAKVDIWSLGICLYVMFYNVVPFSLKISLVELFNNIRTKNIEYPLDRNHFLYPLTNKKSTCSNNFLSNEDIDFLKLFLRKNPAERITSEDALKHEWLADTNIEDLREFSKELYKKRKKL
L-lactate dehydrogenase (Plasmodium falciparum (isolate CDC / Honduras)), sequence (Q27743 whole entry, looked up): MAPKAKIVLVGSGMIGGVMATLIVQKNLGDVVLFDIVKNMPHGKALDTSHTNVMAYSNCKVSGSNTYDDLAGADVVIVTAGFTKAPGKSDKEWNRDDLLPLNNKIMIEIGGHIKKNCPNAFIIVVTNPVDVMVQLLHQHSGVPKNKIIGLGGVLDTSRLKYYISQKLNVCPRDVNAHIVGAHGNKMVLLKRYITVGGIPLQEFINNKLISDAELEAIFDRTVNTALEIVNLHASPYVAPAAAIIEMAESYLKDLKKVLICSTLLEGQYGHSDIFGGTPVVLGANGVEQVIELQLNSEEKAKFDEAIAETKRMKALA
Calcium-dependent protein kinase 1 (Plasmodium falciparum (isolate 3D7)), sequence (P62344 whole entry, looked up): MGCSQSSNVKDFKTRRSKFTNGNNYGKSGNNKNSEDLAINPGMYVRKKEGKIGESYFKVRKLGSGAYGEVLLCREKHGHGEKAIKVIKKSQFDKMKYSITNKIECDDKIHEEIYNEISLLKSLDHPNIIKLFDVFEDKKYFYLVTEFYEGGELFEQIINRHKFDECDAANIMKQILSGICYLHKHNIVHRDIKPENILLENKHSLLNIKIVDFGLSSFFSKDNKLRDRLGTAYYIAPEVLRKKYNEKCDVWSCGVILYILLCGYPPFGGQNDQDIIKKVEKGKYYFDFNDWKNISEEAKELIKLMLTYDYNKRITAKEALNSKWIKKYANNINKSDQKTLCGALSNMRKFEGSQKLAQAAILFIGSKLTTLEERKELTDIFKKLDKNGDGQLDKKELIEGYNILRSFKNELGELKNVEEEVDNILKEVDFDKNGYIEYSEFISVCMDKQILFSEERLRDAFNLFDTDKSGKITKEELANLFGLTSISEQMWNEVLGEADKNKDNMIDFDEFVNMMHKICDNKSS
Plasmodium falciparum protein kinase 6 (PK6, PF3D7_1337100), sequence (Q8IDW1 1-305): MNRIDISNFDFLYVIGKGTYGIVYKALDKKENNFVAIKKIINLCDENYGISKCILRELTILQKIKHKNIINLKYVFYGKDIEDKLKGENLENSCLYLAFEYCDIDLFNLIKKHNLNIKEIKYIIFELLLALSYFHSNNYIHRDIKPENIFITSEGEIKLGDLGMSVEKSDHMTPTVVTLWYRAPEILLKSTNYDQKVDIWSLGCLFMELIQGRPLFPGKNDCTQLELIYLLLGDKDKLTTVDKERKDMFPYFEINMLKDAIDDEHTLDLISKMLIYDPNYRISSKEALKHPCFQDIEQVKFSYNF
Calcium-activated potassium channel subunit alpha-1 (Homo sapiens) + Leucine-rich repeat-containing protein 26 (Homo sapiens), sequence (Q2I0M4 whole entry, looked up, one chain of several): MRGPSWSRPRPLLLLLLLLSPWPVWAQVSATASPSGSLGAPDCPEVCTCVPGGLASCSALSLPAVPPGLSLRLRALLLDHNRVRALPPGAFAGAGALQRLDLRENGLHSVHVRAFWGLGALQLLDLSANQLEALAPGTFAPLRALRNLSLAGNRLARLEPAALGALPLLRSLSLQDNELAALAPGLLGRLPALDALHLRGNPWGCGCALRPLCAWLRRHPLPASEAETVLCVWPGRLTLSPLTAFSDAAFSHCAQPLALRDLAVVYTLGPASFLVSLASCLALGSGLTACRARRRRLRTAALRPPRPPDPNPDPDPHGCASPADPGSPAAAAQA

O=C(N/C=N/c1cc([N+](=O)[O-])c(-c2ccncc2)n1-c1ccccc1)c1cccc(O)c1
inactive: outcome [1] | outcome [2] | outcome [3] | outcome [4]

CCCCCC(C)C(C)c1cc(O)c2c(c1)OC(C)(C)CC2c1cc[n+]([O-])cc1 (stereo not given)
inactive: outcome [1] | outcome [2] | outcome [3] | outcome [4]

Oc1cccc(-c2nc(-c3cccc(I)c3)c(-c3ccc(-c4[nH]c(-c5cccc(O)c5)nc4-c4cccc(I)c4)cc3)[nH]2)c1
inactive: outcome [1] | outcome [2] | outcome [3] | outcome [4]

Oc1c(/C=N/n2cnnc2)sc2ccccc12
inactive: outcome [1] | outcome [2] | outcome [3] | outcome [4]

CCN(CC)CCCN=c1ccn(O)c2cc3ccccc3cc12
inactive: outcome [1] | outcome [2] | outcome [3] | outcome [4]

CN(C)c1nc(N/N=C/c2cc(Cl)ccc2O)nc(Nc2ccc(F)cc2)n1
inactive: outcome [1] | outcome [2] | outcome [3] | outcome [4]

CN(C)c1nc(NCc2ccccc2)nc(N/N=C/c2cc([N+](=O)[O-])ccc2O)n1
inactive: outcome [1] | outcome [2] | outcome [3] | outcome [4]

CCCCCC(C)C(C)c1cc(O)c2c(c1)OC(C)(C)C/C2=C\c1ccncc1 (stereo not given)
inactive: outcome [1] | outcome [2] | outcome [3] | outcome [4]

O=[N+]([O-])c1cccc(-c2nc3ccc(C4=N[C@@H]5CCCC[C@@H]5N4)cc3[nH]2)c1
inactive: outcome [1] | outcome [2] | outcome [3] | outcome [4]

CN(C)CCCOc1ccc(-c2nc(-c3ccc4c(c3)CC/C4=N\O)c(-c3ccncc3)[nH]2)cc1
inactive: outcome [1] | outcome [2] | outcome [3] | outcome [4]

O=C(Cc1ccc[n+]([O-])c1)Nc1cccc(-c2cccc(-c3nc4ccc(C(F)(F)F)cc4[nH]3)c2)c1
inactive: outcome [1] | outcome [2] | outcome [3] | outcome [4]

O=[N+]([O-])c1ccc(/C=N/O)nc1
inactive: outcome [1] | outcome [2] | outcome [3] | outcome [4]

N=C(N)c1ccc(/C=C/c2ccc(C(=N)N)cc2O)cc1
inactive: outcome [1] | outcome [2] | outcome [3] | outcome [4]

C/C(=N\O)C1=C(O)C(c2ccccc2)N(c2ccccc2)C1=O (stereo not given)
inactive: outcome [1] | outcome [2] | outcome [3] | outcome [4]

O=C(CSc1cccc[n+]1[O-])c1ccc(Cc2ncc(C(F)(F)F)cc2Cl)s1
inactive: outcome [1] | outcome [2] | outcome [3] | outcome [4]

Oc1cccc(-c2nc(-c3ccc4oc5ccc(-c6nc(-c7cccc(O)c7)[nH]c6-c6ccccc6)cc5c4c3)c(-c3ccccc3)[nH]2)c1
inactive: outcome [1] | outcome [2] | outcome [3] | outcome [4]

CN(C)c1cc(N/N=C/c2cc(Cl)ccc2O)nc(N(C)C)n1
inactive: outcome [1] | outcome [2] | outcome [3] | outcome [4]

CCC[C@@H]([C@H](CC1CCCCC1)C(=O)N[C@H](C(=O)Nc1nccc(N)n1)C(C)(C)C)N(O)C=O
inactive: outcome [1] | outcome [2] | outcome [3] | outcome [4]

COc1ccc(Nc2nc(N/N=C/c3cc(Cl)ccc3O)nc(Nc3ccccc3)n2)cc1
inactive: outcome [1] | outcome [2] | outcome [3] | outcome [4]

O=C(Nc1ccc(Oc2ccc(OC(F)(F)F)cc2)cc1)c1ccco1
active: growth inhibition [5] 71% | growth inhibition [8] 90% | log fold change Tl+ flux (F380Y) -0.43 | log fold change Tl+ flux (F380Y/beta1) -0.196 | log fold change Tl+ flux (F380Y/beta2Delta) -0.597 | log fold change Tl+ flux (F380Y/beta4) -0.36 | log fold change Tl+ flux [9] -0.305
inactive: inhibition [6] 5% | inhibition [7] -1% | outcome [1] | outcome [2] | outcome [3] | outcome [4] | log fold change Tl+ flux (R275C) -0.00331 | log fold change Tl+ flux (R275C/beta1) -0.0279 | log fold change Tl+ flux (R275C/beta2Delta) 0.0205 | log fold change Tl+ flux (R275C/beta4) -0.00484 | log fold change Tl+ flux (R275C/Slo1WT/beta2) 0.0301

O=C(O)CCSSc1cccc[n+]1[O-]
inactive: outcome [1] | outcome [2] | outcome [3] | outcome [4]

CCOc1cc(/C=N/Nc2nc(C)cc(-n3nc(C)cc3C)n2)ccc1O
inactive: outcome [1] | outcome [2] | outcome [3] | outcome [4]

O=C(Cc1ccc[n+]([O-])c1)Nc1ccc(-c2cccc(-c3nc4ccc(C(F)(F)F)cc4[nH]3)c2)cc1
inactive: outcome [1] | outcome [2] | outcome [3] | outcome [4]

CCCC[C@H](C(=O)NCc1ccccc1C(F)(F)F)N1C(=O)CCC1C(=O)Nc1ccc([N+](=O)[O-])cc1 (stereo not given in full)
inactive: outcome [1] | outcome [2] | outcome [3] | outcome [4]

COc1cc(-c2nc(-c3ccc4c(c3)CC/C4=N\O)c(-c3ccncc3)[nH]2)ccc1OCCN1CCN(C)CC1
inactive: outcome [1] | outcome [2] | outcome [3] | outcome [4]

Cc1[nH]c2ccccc2c1/C=N/Nc1nc(Nc2ccccc2)nc(Nc2ccccc2)n1
inactive: outcome [1] | outcome [2] | outcome [3] | outcome [4]

COc1ccc(Nc2nc(N/N=C/c3ccc(O)cc3)nc(Nc3ccc([N+](=O)[O-])cc3)n2)cc1
inactive: outcome [1] | outcome [2] | outcome [3] | outcome [4]

Nc1c2c(nc3ccccc13)/C(=C/c1ccc(O)cc1)CCC2
inactive: outcome [1] | outcome [2] | outcome [3] | outcome [4]

CN1CCN(Cc2ccc(-c3cc4nccc(Nc5ccc(Oc6ccccc6)cc5)c4cc3Cl)o2)CC1
inactive: inhibition [6] 3% | inhibition [7] -5% | outcome [1] | outcome [2] | outcome [3] | outcome [4]
active: growth inhibition [5] 99% | growth inhibition [8] 100%

CC(CCCCC(=O)Nc1ccc(C(F)(F)F)cc1)NCC(O)c1cccc(Cl)c1 (stereo not given)
inactive: inhibition [7] -8% | outcome [1] | outcome [2] | outcome [3] | outcome [4]
active: growth inhibition [5] 92% | inhibition [6] 51% | growth inhibition [8] 99%

COc1cccc(CNC(=O)c2cnc(N3CCN(c4ccncc4)CC3)c(Cl)c2)c1
inactive: growth inhibition [5] 12% | inhibition [6] 25% | inhibition [7] 5% | outcome [1] | outcome [2] | outcome [3] | outcome [4]
active: growth inhibition [8] 89%
